Only some compounds are listed: those with a hit (about 14% of all), similar ones and a draw of the others.
HCMV antiviral – human cytomegalovirus inhibition; AID 1259415; actives 4.5% (n = 410,000); HFF cells, HCMV-luciferase reporter, 72 h; stronger effect = lower value; activity change, negative = inhibition, % at 57.5 µM; in the data active = activity change below about -60%; inconclusive = no clear call, values can overlap the other calls; inactive = above about -39%
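Luciferase read-out from HCMV-luciferase-infected HFFs (MOI 1 PFU/cell) 72 h post infection at 37C; compounds added after 16 h cell attachment; activity normalized between buffer-only basal and Salinomycin (10uM) inhibitor controls.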
Pf growth 48h – inhibits P. falciparum growth in the first generation, 48 h | actives 5.9% (n = 310,000) | AID 504832 | Potency, µM (doses to about 28.7 µM), without a hit: at the highest dose activity change, negative = inhibition, hits mostly inhibitors | P. falciparum luciferase growth in erythrocytes, 48 h; also: potency is read from the fitted curve at half-maximal effect
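Read-out is firefly luciferase luminescence from an integrated reporter in P. falciparum, so falling signal marks reduced parasite growth. Infected erythrocytes were at 2% hematocrit and 0.1% parasitemia (final) in Albumax-supplemented RPMI 1640.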
Marburg entry inh – Marburg virus entry inhibition; Potency, µM (doses to about 37.8 µM), without a hit: at the top dose activity change, negative = inhibition, most hits filed as inhibitors; Marburg virus pseudotyped entry inhibition, cell reporter; actives 1.8% (n = 300,000); calls by dose curve; tested in HEK293 cells; also: potency is read from the fitted curve at half-maximal effect
LASV entry inh – blocks Lassa virus binding to or entry into cells; Lassa virus pseudotype entry inhibition, cell reporter; Potency, µM (highest dose often 37.9 µM), for the others: at the top dose activity change, negative = inhibition, usual class: inhibitors; actives 1.2% (n = 300,000); AID 540256; calls by dose curve; tested in HEK293 cells; also: potency is read from the fitted curve at half-maximal effect; nearly all actives have a fitted effect of over 50% in size
HCV inhibitor – inhibitors of hepatitis C virus infection | Huh7.5.1 HCVcc-Cre infection, luciferase reporter, 44 h | Potency, µM (doses to about 41.8 µM), for the others: at the top dose activity change, negative = inhibition, hits mostly inhibitors | actives 3.4% (n = 340,000) | AID 651820; also: potency is read from the fitted curve at half-maximal effect
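Compounds are dispensed onto cells plated 4 h earlier at 1,000 per well, with HCVcc-Cre virus (about 0.5 moi) added next. Following 44 h of culture, luminescent signal is measured for 15 sec after 15 min with substrate at room temperature.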
Pf growth 96h – inhibits malaria parasite growth, 96 h | P. falciparum luciferase reporter growth, 96 h | Potency, µM (series often up to 28.7 µM), for inactives: at the top dose activity change, negative = inhibition, most hits filed as inhibitors | AID 504834 | actives 6.9% (n = 320,000); also: potency is read from the fitted curve at half-maximal effect
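P. falciparum expressing integrated firefly luciferase, in erythrocytes at 2% hematocrit, 0.05% parasitemia, incubated with compounds 96 h at 37 C, 5% CO2. Growth inhibition read as loss of luminescence; two-generation exposure targets delayed-death apicoplast inhibitors.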
* marks the source's active call; other numbers are inactive results; ? = inconclusive; . = no result given; [ ] = another dose, or the depositor's remark. Unless noted, calls follow the shape of the dose curve; as a rule, active = well fitted inhibition curve with a large enough effect; inconclusive = small, poorly fitted or top-dose-only effect, or another doubt; inactive = no such curve, though single readings can be large or run the other way. % is scaled to controls: 0 for no effect and ±100 for the full control effect.

SMILES | HCMV antiviral | Pf growth 48h | Marburg entry inh | LASV entry inh | HCV inhibitor | Pf growth 96h
O=C(c1ccccc1)[C@@H]1[C@@H](C(=O)c2ccc(F)cc2)[C@@]2(C(=O)Nc3ccccc32)[C@H]2c3ccccc3C=CN12 | -29 | 15µM* | -15% | -20% | 1% | ?
COc1ccc(-n2c(=O)c3c4c(sc3n(CC(=O)NC3CCCC3)c2=O)CCCC4)c(OC)c1 | -36 | -7% | . | . | 2% | 15%
Cn1c(=O)c([N+](=O)[O-])c(N2CCN(Cc3ccc4c(c3)OCO4)CC2)c2ccccc21 | -36 | 12µM* | ? | ? | -29% | 12µM*
Cc1cccc(OCCn2nnc3sc4c(c3c2=O)CCCC4)c1 | 19 | . | ? | 16%[46.1 µM] | . | .
COc1ccc(OCc2cc(=O)c3ccc4c(c3o2)C=CC(C)(C)O4)cc1OC | 11 | . | . | . | ? | .
CCCCn1c(N)c(N(Cc2ccccc2OC)C(=O)c2cc(CC)c(C)s2)c(=O)[nH]c1=O | -11 | 13µM* | ? | -1% | -24% | ?
CCOC(=O)C1=C(C)N=C2S[C@H](C)C(=O)N2[C@@H]1c1ccc(OC(C)=O)c(OC)c1 | . | . | -13% | . | . | .
CCOC(=O)N1CCN(S(=O)(=O)c2ccc(C(=O)NNc3nc4c(C)cc(C)cc4s3)cc2)CC1 | -104* | ? | ? | ? | 11µM* | ?
Cc1ccc(-c2cc(-c3ccccc3Cl)[nH]n2)c(O)c1 | 74 | ? | ? | 15% | ? | 69%
COC(=O)N=Nc1c(O)[nH]c2ccc(Br)cc12 | -23 | 46% | -14% | -9% | -44% | 41%
Cc1cccc(NC(=O)CSc2nc3c([nH]c4ccccc43)c(=O)n2C)c1C | 49 | . | . | -25%[46.1 µM] | . | .
COc1cc(-c2ccc(-[n+]3nc(-c4ccccc4)nn3-c3ccc([N+](=O)[O-])cc3)c(OC)c2)ccc1-[n+]1nc(-c2ccccc2)nn1-c1ccc([N+](=O)[O-])cc1 | . | 5.4µM* | . | . | . | 6.7µM*
COc1ccc(CCNC(=O)c2nn(C)c3c2CS(=O)(=O)c2ccccc2-3)c(OC)c1 | ? | -18% | . | . | 11µM* | ?
CCOC(=O)c1c(C)[nH]c(C)c1S(=O)(=O)NCC(=O)Nc1cccc(SC)c1 | 2 | . | . | 11%[46.1 µM] | . | .
O=C(CNC(=O)c1ccc(Cl)cc1)OCc1cc(=O)n2ccsc2n1 | 2 | . | . | 25%[46.1 µM] | . | .
C/C(=N\NC(=O)c1cccc(S(=O)(=O)N2CCOCC2)c1)c1ccc(O)cc1 | -11 | -20% | . | . | ? | 0.59µM*
COc1ccc(Nc2nc(-c3ccccc3)c3cc(Br)ccc3n2)cc1 | -61* | . | . | -23%[46.1 µM] | . | .
O=C(O)c1cc([N+](=O)[O-])ccc1C(=O)Nc1cccc([N+](=O)[O-])c1 | -18 | 9% | ? | 4% | -9% | 9%
COc1cccc2cc(C(=O)N3CCc4ccccc43)c(=O)oc12 | -71* | 50% | 3%[46.1 µM] | -3% | 21% | -2%
CC(C)(C)NC(=O)c1ccccc1-c1nc(-c2ccccc2Cl)no1 | 7 | 30% | -23% | 5% | -29% | 2.1µM*
O=C1NCC(=O)N2C(c3ccccc3)c3[nH]c4ccccc4c3C[C@@H]12 (stereo partly drawn) | 47 | -13% | -2%[46.1 µM] | -5% | 6% | -27%
CC(Nc1ncnc2nc[nH]c12)c1ccccc1 (stereo not drawn) | ? | ? | -4% | -8% | -25% | 13µM*
CCCCn1c(N)c(N(CCOC)C(=O)C2CCN(c3ncnc4sc(C)c(C)c34)CC2)c(=O)[nH]c1=O | -6 | 12µM* | -1%[46.1 µM] | 26% | ? | 12µM*
COc1ccc(C)cc1NC(=O)CSc1nnc(COc2ccc(C)cc2)n1Cc1ccco1 | 8 | ? | ? | ? | ? | ?
CCCCCCCCCCCCCCCC[N+](C)(C)Cc1ccccc1 | . | 1.7µM* | . | . | . | 3µM*
SMILES | HCMV antiviral | Pf growth 48h | Marburg entry inh | LASV entry inh | HCV inhibitor | Pf growth 96h
CN(CC1CCCCC1)[C@@H]1CC[C@@]23CCCN2C(=O)CCC[C@H]3[C@H]1Cc1ccccc1 | 27 | . | . | . | . | .
CN1C[C@@H]2C[C@@H](C3=Cc4cc(Cl)ccc4OC3)N3CCC[C@@]23C1=O | -35 | -25% | -3%[46.1 µM] | 8% | ? | 5%
O=C(c1ccc([N+](=O)[O-])s1)N1CCN(c2ccccc2)CC1 | -96* | -33% | 3% | . | ? | ?
CCOC(=O)c1cc(-c2ccccc2)sc1NC(=O)CC | 23 | 5.2µM* | ? | ? | ? | 2.3µM*
C[C@@H]1CCCCO[C@@H](CN(C)C(=O)NC2CCCCC2)[C@@H](C)CN([C@H](C)CO)C(=O)c2cc(N(C)C)ccc2O1 | -21 | . | . | . | . | .
O=C(CN1C(=O)COc2ccccc21)NCCCN1CCc2ccccc2C1 | 42 | -2% | -10% | -13% | -25% | -2%
C=CCNC1=C2C[C@@H](C)C[C@H](OC)[C@H](O)[C@@H](C)/C=C(\C)[C@H](OC(N)=O)[C@@H](OC)/C=C\C=C(/C)C(=O)NC(=CC1=O)C2=O | . | 0.6µM* | . | . | . | 11µM*
O=C1c2ccccc2NC(c2ccccc2)N1Cc1ccco1 (stereo not drawn) | -14 | -14% | 0% | 9% | -4% | -6%
COC(=O)C[C@H](NC(=O)Cn1cc(C)c(=O)[nH]c1=O)C(=O)OC | 24 | . | . | . | 5% | .
CCOC(=O)C1CCCN(C(=O)CN2C(=O)COc3ccc(C(C)(C)C)cc32)C1 (stereo not drawn) | -30 | ? | 18% | -2% | -16% | .
Cc1nc(SCC(=O)N(C)Cc2ccco2)c2c(C)c(C)sc2n1 | ? | ? | 7.3µM* | ? | ? | 1%[5.75 µM]
Cc1ccc(N(C(C)C(=O)Nc2cc(Cl)ccc2Oc2ccccc2)S(C)(=O)=O)cc1 (stereo not drawn) | 1 | 4.7µM* | ? | ? | -10% | 7.4µM*
COc1cccc(C(C(=O)NC(C)(C)C)N(CCC(C)C)C(=O)CCC(=O)Nc2cc(C)on2)c1OC (stereo not drawn) | -16 | ? | 8.9µM* | -17%[46.1 µM] | -5% | 37%
CC(Sc1nnc(-c2ccc(Cl)cc2Cl)n1Cc1ccccc1)C(=O)Nc1nccs1 (stereo not drawn) | 5 | ? | ? | ? | ? | 9.3µM*
C[C@@]12C(=O)OC(=O)[C@@]1(C)[C@H]1CC[C@@H]2O1 | . | . | 3.3µM* | . | . | .
Cc1nc2c(-c3ccccc3)c(C)[nH]n2c(=O)c1Cc1ccc(C(C)C)cc1 | -14 | . | ? | ? | . | .
Cc1cccc(NC(=S)N(C)Cc2cn(C)c3ccccc23)c1 | -68* | -21% | -5% | ? | -25% | 30%
COc1ccc(Nc2ncc(C(=O)Nc3ccc(F)cc3F)c3ccccc23)cc1 | -28 | . | -13%[46.1 µM] | -2%[46.1 µM] | . | .
Cc1ccnc(NC(=O)CNC(=O)c2ccc(Br)o2)c1 | 16 | 66% | 16%[46.1 µM] | 4% | -28% | 52%
CN(C(=O)c1cc2nc(-c3ccco3)cc(C(F)(F)F)n2n1)c1ccc(OC(F)(F)Cl)cc1 | 3 | . | 6%[46.1 µM] | ? | . | .

Screens as filed in PubChem.
